The whole screen tested about 340,000 compounds, of which about 2,100 (0.62%) were called active. These entries were drawn from the full list. Entries with a potency or affinity are not part of this list. A number with no mark means an inactive call.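 The calls were made as follows: active = first-screen hits whose inhibition reached a set limit at any dose in the follow-up dose series; inconclusive = inhibition above the set first-screen limit but never retested; inactive = the rest.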
Target: Rac GTPase-activating protein 1 (Homo sapiens) (UniProt Q9H0H5)
Sequence (Q9H0H5 whole entry, looked up): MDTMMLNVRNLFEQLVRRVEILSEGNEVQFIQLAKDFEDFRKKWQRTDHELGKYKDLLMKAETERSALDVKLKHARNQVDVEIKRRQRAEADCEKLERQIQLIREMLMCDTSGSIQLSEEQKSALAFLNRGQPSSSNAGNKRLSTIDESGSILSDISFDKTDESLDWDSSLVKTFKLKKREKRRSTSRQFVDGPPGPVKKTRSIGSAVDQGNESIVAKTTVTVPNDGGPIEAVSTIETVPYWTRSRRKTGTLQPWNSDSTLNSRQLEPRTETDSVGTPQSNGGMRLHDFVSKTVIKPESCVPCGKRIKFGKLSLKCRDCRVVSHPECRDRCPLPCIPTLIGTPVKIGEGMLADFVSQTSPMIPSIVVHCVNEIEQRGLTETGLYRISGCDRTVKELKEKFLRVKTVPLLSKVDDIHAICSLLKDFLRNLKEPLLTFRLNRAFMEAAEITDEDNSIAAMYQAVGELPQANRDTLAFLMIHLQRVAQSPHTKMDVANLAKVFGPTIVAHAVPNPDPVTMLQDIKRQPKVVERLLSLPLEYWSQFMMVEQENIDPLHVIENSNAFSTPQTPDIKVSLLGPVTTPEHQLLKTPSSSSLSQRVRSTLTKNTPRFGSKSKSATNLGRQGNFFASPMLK
Assay: MgcRacGAP GTPase-activating activity inhibitors, confirmation, biochemical, ADP Hunter fluorescence, primary and confirmatory (AID 624330);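 also: fluorescence reports GDP produced by GAP-driven GTP hydrolysis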
Details: MgcRacGAP-stimulated Rac1 GTP hydrolysis, at 30 µM, stronger effect = higher value, GST-tagged Rac1 F28L mutant substrate

Row | Structure (SMILES) | inhibition
1 | CCOc1cc(/C=C/c2cccc[n+]2C)ccc1OCC(=O)Nc1ccc(C)cc1 | 7.44%
2 | C[n+]1ccccc1/C=C/c1ccc(F)c(F)c1 | 9.42%
3 | Cc1ccc(CS(=O)Cc2ccc(C(=O)N3CCN(c4ccccn4)CC3)o2)cc1 (stereo not given) | 9.12%
4 | COc1ccc2cc[nH]c2c1 | 6.12%
5 | COc1cc2[nH]ccc(=O)c2cc1OC | 1.14%
6 | Nc1[nH][nH]c(=O)c1N=Nc1ccc2c(c1)OCO2 | 19.5%
7 | Nc1n[nH]c(N)c1N=Nc1ccc(F)cc1 | 12.4%
8 | Cc1ccccc1-n1c(SCC(=O)c2c(N)n(C3CC3)c(=O)[nH]c2=O)nnc1N1CCOCC1 | 4.29%
9 | CC1(C)CC(=O)C(C(C2=C(O)CC(C)(C)CC2=O)c2ccc(Cl)c([N+](=O)[O-])c2)C(=O)C1 (stereo not given) | -0.37%
10 | CCCC(C1=C(O)CC(C)(C)CC1=O)C1C(=O)CC(C)(C)CC1=O (stereo not given) | 8.39%
11 | CC1(C)CC(=O)C(C(C2=C(O)CC(C)(C)CC2=O)c2cccnc2)C(=O)C1 (stereo not given) | 12%
12 | CC1(C)CC(=O)C(C(C2=C(O)CC(C)(C)CC2=O)c2ccc([N+](=O)[O-])cc2)C(=O)C1 (stereo not given) | 10.9%
13 | CC1(C)CC(=O)C(Br)=C(O)C1 | -4.56%
14 | CC1(C)CC(=O)C(C(C2=C(O)CC(C)(C)CC2=O)c2ccco2)C(=O)C1 (stereo not given) | 29%
15 | COc1cccc(C(C2=C(O)CC(C)(C)CC2=O)C2C(=O)CC(C)(C)CC2=O)c1 (stereo not given) | -5.78%
16 | CC1(C)CC(=O)C(C(C2=C(O)CC(C)(C)CC2=O)c2cccc(O)c2)C(=O)C1 (stereo not given) | 7.97%
17 | CC[C@@]1(C(=O)OC)N[C@H](CN(C)C(=O)COC)[C@@H]2C(=O)N(C)C(=O)[C@@H]21 | 6.93%
18 | CC1CC(C)CN(CCCCOc2ccc([N+](=O)[O-])cc2)C1 (stereo not given) | 19.1%
19 | CCOC(=O)C1=C(C)NC(=O)NC1/C=C\c1ccccc1 (stereo not given) | 15.6%
20 | CCOc1ccc(CCNC(=O)C2=C(C)C(=O)OC23CCC(C)CC3)cc1 (stereo not given) | 8.86%
21 | CN1CCN(c2ccc(NC(=S)NC(=O)c3cccc4c(Cl)cccc34)cc2)CC1 | 9.96%
22 | CCCCNS(=O)(=O)c1cc2c3c(c1)CCN3C(=O)CC2 | 10.4%
23 | COc1ccc(S(=O)(=O)NCc2cn3c(C)csc3n2)cc1F | 7.58%
24 | CN(Cc1nc2ccccc2c(=O)[nH]1)C(=O)COc1ccccc1Cc1ccccc1 | 4.16%

Row | Structure (SMILES) | inhibition
25 | CNc1ccc(/C=C2\COc3ccccc3C2=O)cc1[N+](=O)[O-] | 9.69%
26 | O=C1C(=Cc2ccccc2[N+](=O)[O-])Cc2ccccc21 | 5.54%
27 | Cc1cc2oc(=O)c(CC(=O)NCCCO)c(C)c2c2occ(C(C)(C)C)c12 | 4.92%
28 | CCOc1cc(/C=N/NC(=O)c2cccnc2)ccc1OCC(N)=O | 3.29%
29 | O=C(OCc1nnc(-c2ccccc2)o1)c1cn(-c2ccccc2)nc1-c1ccccc1 | 4.52%
30 | O=C1CC(c2cccs2)c2ccc3ccccc3c2N1 (stereo not given) | 6.36%
31 | OC1CCN(Cc2cccc3ccccc23)CC1 | 14.2%
32 | COc1ccc(-c2nnn(CC(=O)NCCc3c[nH]c4ccccc34)n2)cc1OC | 7.85%
33 | COc1cc(/C=C2/C(=O)NN(c3ccc(F)cc3)C2=O)cc(Cl)c1O | 20.4%
34 | COc1cc(/C=C2/C(=O)NN(c3ccccc3)C2=O)cc(Br)c1O | 23.7%
35 | COc1cccc(C2=CC(=O)C[C@H](c3ccc4c(c3)OCO4)C2)c1OC | 6.37%
36 | CC1=CC(C)(C)N(C)C(=O)N1c1ccc(Cl)cc1 | 6.14%
37 | O=c1c2ccccc2ncn1-c1cccc(Cl)c1 | 5.62%
38 | Cc1cc(=O)cc(C)n1-c1ccc(Cl)cc1 | 5%
39 | Cc1nn(-c2ccc(Cl)cc2Cl)c(=O)c2ccccc12 | -1.03%
40 | O=c1c2cc([N+](=O)[O-])ccc2sn1-c1ccccc1 | 17.4%
41 | O=c1c2ccccc2sc2ccc(Cl)cc12 | 5.89%
42 | O=c1c2ccccc2cnn1-c1ccc(Cl)cc1 | 1.97%
43 | O=c1c2ccccc2sn1-c1ccc(S(=O)(=O)N2CCCCC2)cc1 | 10.2%
44 | O=c1c2cnn(-c3ccccc3)c2ncn1Cc1ccccc1F | 7.32%
45 | CC(=O)c1ccc(-c2nnc(CCC(=O)N3CCCC(C(=O)CC(C)C)C3)o2)s1 (stereo not given) | 9.2%
46 | CCn1c(SCC(=O)NCCOC)nc2sc3c(c2c1=O)CCCC3 | 6.34%
47 | CC1CCCCC1NC(=O)CCn1c(=O)sc2ccccc21 (stereo not given) | 12.2%
48 | CN(CC(=O)Nc1ccc(N2CCOCC2)cc1)CC(=O)Nc1ccccc1C#N | 6.72%

Row | Structure (SMILES) | inhibition
49 | O=c1oc2cc(Br)ccc2n1Cc1ccccc1 | 13.7%
50 | CCc1nnc(NC(=O)c2cccc(S(=O)(=O)N3CCCCC3)c2)s1 | 10.2%
51 | COC(=O)Cc1c(O)ccn(CCc2ccc(OC)c(OC)c2)c1=O | 5.94%
52 | Cc1ccc(S(=O)(=O)N2C[C@@H](C)[C@]3(C2)[C@H](O)[C@H](OC(=O)NC2CCCC2)C[C@H]2C(=O)N(c4ccccc4)C(=O)[C@H]23)cc1 | 15.8%
53 | CSc1nc2c(C)c(C)c(C)c(C)c2[nH]1 | 2.42%
54 | CCOC(=O)N1CCN(C(=O)CC(C(=O)N2CCc3ccccc32)n2ccnc2)CC1 (stereo not given) | 4.9%
55 | O=C(COc1ccc2c3c(c(=O)oc2c1)CCCC3)NCCN1CCOCC1 | 1.04%
56 | COC(=O)C1=C(O)/C(=C/c2cccc(OC)c2O)N=C1C | 28.1%
57 | CCOC(=O)C1=C(O)/C(=C\c2ccc(OC)c(OC)c2)N=C1C | -1.28%
58 | COC(=O)C1=C(O)/C(=C/c2ccc(OCC(=O)Nc3ccc(OC)cc3)cc2)N=C1C | 6.48%
59 | COC(=O)C1=C(O)/C(=C\c2sccc2C)N=C1C | 10.9%
60 | CCOC(=O)C1=C(O)/C(=C\c2cccc(OC)c2)N=C1C | 7.59%
61 | CCOC(=O)C1=C(O)/C(=C/c2cc(OC)c(OC)c(OC)c2)N=C1C | 2.56%
62 | CN1CCN(NC(=O)c2cc([N+](=O)[O-])cc([N+](=O)[O-])c2)CC1 | -0.16%
63 | CCC(C)NC(=O)CN(c1cc(C)cc(C)c1)S(=O)(=O)c1c(C)[nH]c(=O)[nH]c1=O (stereo not given) | 9.01%
64 | CCCC(=O)Nc1ccc2c(c1)nc(CCNC(=O)c1ccccc1)n2C | 1.08%
65 | Cc1nonc1CN(C)C(=O)c1cc(COc2ccc(F)cc2Cl)on1 | 1.26%
66 | Cn1c(=O)c2c(nc(N3CCNCC3)n2Cc2cccc3ccccc23)n(C)c1=O | 6.58%
67 | Cc1cccc(C(=O)NCC(=O)NNC(=O)c2ccccc2O)c1 | 2.8%
68 | Cc1ccc(NC(=O)c2cc(N3C(=O)CCC3=O)ccc2N2CCCCC2)cc1 | 5.7%
69 | Oc1[nH]c2ccccc2c1C=Nc1ccccc1 | 11.5%
70 | CCN(CC)c1ccc(N=Cc2ccc([N+](=O)[O-])o2)cc1 | 25.9%
71 | CCN(CC)c1ccc(N=Cc2ccc(N(CC)CC)cc2O)cc1 | 6.98%
72 | COc1ccc(N=Cc2c(O)[nH]c3ccccc23)cc1 | 9.26%

Row | Structure (SMILES) | inhibition
73 | CC1(C)CC(=O)C=C(NCCN2CCN(C(=S)NC3CCCCC3)CC2)C1 | -3.74%
74 | CN(Cc1ccccc1)S(=O)(=O)c1ccc(Cl)nc1 | 11.5%
75 | CCOC(=O)c1ccccc1NC(=O)COC(=O)CCNS(=O)(=O)c1cccs1 | 3.03%
76 | COc1ccc(NC(=O)NNC(=O)C(C)Oc2ccc3ccccc3c2)cc1 (stereo not given) | 3.58%
77 | O=C(Nc1ccc(Nc2ccccc2)cc1)C(Cl)(Cl)Cl | 12.3%
78 | Cc1ccc(Nc2ccccc2)cc1 | 6.69%
79 | S=C(NCCc1ccccc1)Nc1ccc(Nc2ccccc2)cc1 | 26.5%
80 | O=C(Nc1ccc(Nc2ccccc2)cc1)c1c(F)c(F)c(F)c(F)c1F | -3.02%
81 | Cc1ccc(C)c(OCCC(=O)OCC(=O)Nc2cc(S(=O)(=O)N3CCCCC3)ccc2C)c1 | 0.95%
82 | CC1CCN(C(=O)c2ccc(NS(=O)(=O)c3ccc4[nH]c(=O)[nH]c4c3)cc2)CC1 | 8.71%
83 | CN(CC(=O)O/N=C(\N)c1ccc([N+](=O)[O-])cc1)S(=O)(=O)c1ccccc1 | -3.85%
84 | O=C(/C=C/C(Cl)(Cl)Cl)Nc1ccc(Cl)cc1 | 9.68%
85 | CC1=NN(c2ccccc2)C(=O)C1C(=O)c1ccccc1 (stereo not given) | 12.2%
86 | CC1=NN(c2ccccc2)C(=O)C1C=Nc1ccccc1O (stereo not given) | 14.8%
87 | O=C(NC1(C(F)(F)F)C(=O)Nc2c1c(=O)[nH]c(=O)n2Cc1ccccc1)c1ccco1 (stereo not given) | 6.82%
88 | CCOc1ccccc1OCCOCCN1CC(C)OC(C)C1 (stereo not given) | 17.3%
89 | OCCN1CCN(CCOc2ccccc2-c2ccccc2)CC1 | -0.13%
90 | c1ccc(-c2ccccc2OCCOCCN2CCCCC2)cc1 | 17.9%
91 | CCN1CCN(CCOc2ccccc2-c2ccccc2)CC1 | 7.05%
92 | c1ccc(-c2ccccc2OCCCN2CCOCC2)cc1 | 27.2%
93 | OCCCN1CCN(CCCOc2ccccc2-c2ccccc2)CC1 | 5.09%
94 | c1ccc(-c2ccccc2OCCOCCN2CCNCC2)cc1 | 31.8%
95 | CC1CN(CCOc2ccccc2-c2ccccc2)CC(C)O1 (stereo not given) | 18%

From PubChem BioAssay AID624330 (Southern Research Specialized Biocontainment Screening …, 2012)
